According to PubChem BioAssay AID2073 (Sanford-Burnham Center for Chemical Genomics, 2009):
Screen size: about 290,000 compounds; about 570 (0.2%) were called active. Roughly 1% stayed inconclusive and do not appear here. Cut-off read from the data, not from the text of the source: active = inhibition mostly above about 51% (no sharp cut-off); inconclusive = no clear call, values can overlap the other calls; inactive = mostly below about 53%. The list comes from a sample in which actives are over-represented; it also holds similar structures and randomly drawn compounds.

Target: Voltage-dependent N-type calcium channel subunit alpha-1B (Homo sapiens) (UniProt Q00975)
Sequence (Q00975 whole entry, looked up): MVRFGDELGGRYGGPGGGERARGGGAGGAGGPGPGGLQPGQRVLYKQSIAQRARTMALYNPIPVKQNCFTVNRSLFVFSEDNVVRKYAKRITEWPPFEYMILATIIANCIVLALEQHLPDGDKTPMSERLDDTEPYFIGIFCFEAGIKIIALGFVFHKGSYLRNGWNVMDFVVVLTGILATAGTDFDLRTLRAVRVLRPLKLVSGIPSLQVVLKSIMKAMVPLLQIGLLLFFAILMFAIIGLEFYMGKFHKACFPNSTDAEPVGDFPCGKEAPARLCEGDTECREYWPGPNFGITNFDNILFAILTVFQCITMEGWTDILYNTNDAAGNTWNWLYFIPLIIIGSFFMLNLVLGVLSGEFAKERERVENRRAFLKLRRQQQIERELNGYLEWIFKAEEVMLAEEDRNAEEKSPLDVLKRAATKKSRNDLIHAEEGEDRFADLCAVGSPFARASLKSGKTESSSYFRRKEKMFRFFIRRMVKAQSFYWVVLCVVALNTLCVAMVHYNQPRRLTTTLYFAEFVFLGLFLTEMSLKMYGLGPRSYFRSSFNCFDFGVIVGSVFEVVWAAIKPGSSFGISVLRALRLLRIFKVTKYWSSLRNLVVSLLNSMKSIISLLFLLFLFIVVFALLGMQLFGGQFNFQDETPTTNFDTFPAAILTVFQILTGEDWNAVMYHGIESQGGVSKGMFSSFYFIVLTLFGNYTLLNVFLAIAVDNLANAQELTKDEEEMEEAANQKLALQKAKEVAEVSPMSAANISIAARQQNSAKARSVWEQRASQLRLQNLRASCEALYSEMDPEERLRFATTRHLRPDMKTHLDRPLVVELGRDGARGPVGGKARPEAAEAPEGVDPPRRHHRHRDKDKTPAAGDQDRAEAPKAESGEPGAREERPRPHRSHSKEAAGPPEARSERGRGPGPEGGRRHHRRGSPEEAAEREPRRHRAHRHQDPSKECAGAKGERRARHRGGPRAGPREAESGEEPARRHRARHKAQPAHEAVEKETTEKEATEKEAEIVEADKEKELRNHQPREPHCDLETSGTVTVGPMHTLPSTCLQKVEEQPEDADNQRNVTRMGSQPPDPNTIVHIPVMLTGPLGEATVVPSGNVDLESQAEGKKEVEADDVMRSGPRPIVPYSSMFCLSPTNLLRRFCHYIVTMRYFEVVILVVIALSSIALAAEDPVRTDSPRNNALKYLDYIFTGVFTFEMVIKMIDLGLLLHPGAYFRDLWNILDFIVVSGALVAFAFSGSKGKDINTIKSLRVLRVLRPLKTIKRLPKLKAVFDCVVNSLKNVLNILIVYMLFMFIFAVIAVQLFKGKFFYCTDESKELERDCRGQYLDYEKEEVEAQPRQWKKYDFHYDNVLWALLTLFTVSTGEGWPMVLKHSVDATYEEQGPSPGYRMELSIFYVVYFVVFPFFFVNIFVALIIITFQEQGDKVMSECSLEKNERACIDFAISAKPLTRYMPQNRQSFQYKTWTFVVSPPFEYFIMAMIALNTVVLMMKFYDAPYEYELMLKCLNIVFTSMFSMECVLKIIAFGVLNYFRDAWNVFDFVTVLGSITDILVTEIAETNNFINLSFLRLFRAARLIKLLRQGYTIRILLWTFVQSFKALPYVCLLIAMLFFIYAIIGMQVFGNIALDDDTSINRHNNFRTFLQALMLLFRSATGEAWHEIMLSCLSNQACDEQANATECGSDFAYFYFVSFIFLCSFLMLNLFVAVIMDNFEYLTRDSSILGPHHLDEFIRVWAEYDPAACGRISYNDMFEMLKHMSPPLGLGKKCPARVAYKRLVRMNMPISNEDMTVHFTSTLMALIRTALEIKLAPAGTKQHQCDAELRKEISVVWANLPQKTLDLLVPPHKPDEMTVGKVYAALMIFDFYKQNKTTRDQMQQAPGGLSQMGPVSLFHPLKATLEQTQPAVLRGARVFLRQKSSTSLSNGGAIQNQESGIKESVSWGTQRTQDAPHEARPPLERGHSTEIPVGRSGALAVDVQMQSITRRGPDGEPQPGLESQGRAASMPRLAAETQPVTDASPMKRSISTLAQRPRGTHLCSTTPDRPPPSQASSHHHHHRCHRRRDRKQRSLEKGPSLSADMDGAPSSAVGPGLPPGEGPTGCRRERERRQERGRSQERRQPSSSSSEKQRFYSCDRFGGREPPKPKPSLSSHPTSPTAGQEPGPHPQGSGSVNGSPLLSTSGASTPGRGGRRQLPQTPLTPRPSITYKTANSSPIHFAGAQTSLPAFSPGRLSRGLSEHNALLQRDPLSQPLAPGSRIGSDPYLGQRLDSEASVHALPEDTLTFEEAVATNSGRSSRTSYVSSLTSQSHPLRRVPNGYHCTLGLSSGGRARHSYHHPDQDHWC
Experiment: inhibitors of Mint1-CaV2.2 protein interaction, biochemical, HTRF (AID 2073)
Conditions: at 20 µM, stronger effect = higher value
[1] = measured here: average of repeat tests

Structure (SMILES) | inhibition | inhibition [1]
CS(=O)(=O)N(CC(=O)N1CCCC1)Cc1ccc(Cl)c(Cl)c1 | 9.7% (inactive) | 
CCOc1cc(C(c2c(C)[nH][nH]c2=O)c2c(C)[nH][nH]c2=O)cc(Br)c1OC | 5.6% (inactive) | 
Cc1[nH][nH]c(=O)c1C(c1ccc(-c2ccc(Cl)cc2Cl)o1)c1c(C)[nH][nH]c1=O | 2% (inactive) | 
O=C(NC1CCC(O)CC1)c1cc(-c2ccco2)nc2ccccc12 (stereo not given) | 51.2% (active) | 50.3%
Cn1c(=O)c(C(=O)COC(=O)c2cc(-c3ccco3)nc3ccccc23)c(N)n(Cc2ccccc2)c1=O | 55.8% (active) | 
Cc1ccc(NS(=O)(=O)c2ccc(OCC(=O)N3CCOCC3)cc2)cc1 | -10.3% (inactive) | 
CCCn1c(C(C)Nc2nc(-c3ccc(Cl)c([N+](=O)[O-])c3)cs2)nc2cc(Cl)c(N3CCCCC3)cc21 (stereo not given) | 21% (inactive) | 
COc1ccc2[nH]c(=O)c(CN(Cc3nnnn3Cc3ccco3)C3CCCCC3)cc2c1 | 1.1% (inactive) | 
O=C(CSc1nnc(-c2ccccc2)o1)NC1CCS(=O)(=O)C1 (stereo not given) | -2.1% (inactive) | 
Cc1ccc(CNC(=O)CN2C(=O)NC(C)(c3ccccc3Cl)C2=O)cc1 (stereo not given) | 6.8% (inactive) | 
O=C(NCCCN1CCOCC1)c1sc2cc([N+](=O)[O-])ccc2c1Cl | 67.7% (active) | 
CCOC(=O)c1ccc(N2C(=O)c3n[nH]c(-c4ccco4)c3C2c2cccc([N+](=O)[O-])c2)cc1 (stereo not given) | 27.2% (inactive) | 
O=c1oc2c(CN3CCCCCC3)c(O)ccc2cc1-c1nc2ccccc2[nH]1 | 65.1% (active) | 
COc1ccc(CCN(C)C(=O)CN2C(=O)c3ccccc3S2(=O)=O)cc1OC | -0.2% (inactive) | 
CCc1c(C(C)S(=O)(=O)c2ccccc2)[nH]c(=O)n1CC (stereo not given) | -7.8% (inactive) | 
CCOc1ccc(NC(=S)Nc2cccc3cnccc23)cc1 | 27% (inactive) | 
O=C(Nc1ccccc1C(=O)O)c1ccc2c(c1)C(=O)N(c1cccc([N+](=O)[O-])c1)C2=O | 11.2% (inactive) | 
N=C1C(c2nc3ccccc3s2)=C(O)CN1NC(=O)c1ccccc1[N+](=O)[O-] | 14.9% (inactive) | 
O=C(Nc1ccc2c(c1)nc1n2CCN(C2CCCCC2)C1)c1ccco1 | 57.2% (active) | 
COc1ccc(C(NC(=O)CC(C)C)c2c(O)ccc3ccccc23)cc1 (stereo not given) | 15.2% (inactive) | 

Structure (SMILES) | inhibition | inhibition [1]
O=C(/C=C\c1ccco1)c1ccc(NC(=O)c2ccco2)cc1 | 68.1% (inactive) | 4%
O=C(/C(=N/N=C/c1ccc(O)c(O)c1)c1ccccc1)c1ccccc1 | -21.8% (inactive) | 
Oc1c(Br)cc(/C=N/n2c(-c3ccccc3)n[nH]c2=S)c(O)c1Br | -12.3% (inactive) | 
COc1ccc(CCc2nnc(CCC(=O)NCc3ccc4ncccc4c3)o2)cc1 | -2.5% (inactive) | 
Cc1nsc(Nc2ccccc2)c1C#N | 36.6% (inactive) | 
O=S(=O)(NC1=NCCCCC1)c1ccccc1Cl | 7.5% (inactive) | 
CCOC(=O)c1cc2c(=O)n3ccccc3nc2n(Cc2ccco2)c1=NC(=O)c1ccccc1OC | 10.2% (inactive) | 
Cc1ccc2[nH]c(=O)c(C(c3nnnn3CC3CCCO3)N3CCCc4ccccc43)cc2c1 (stereo not given) | 94.9% (inactive) | 12.5%
CN(C)C=Nc1c(Br)cc(Br)c2nonc12 | 19.7% (inactive) | 
COc1cccc(/C=C(/CC(=O)Nc2ccc(N3CCOCC3)cc2)c2nc3ccccc3s2)c1 | 59.9% (active) | 
CCOC(=O)c1ccc(-n2cncn2)nc1 | -2.2% (inactive) | 
CCC1Oc2ccc(C)cc2N(CC(=O)N(Cc2cccnc2)Cc2cccc(F)c2)C1=O (stereo not given) | -3.3% (inactive) | 
Cc1c(NC(=O)CN2CCN(c3ccc([N+](=O)[O-])cc3)CC2)c(=O)n(-c2ccccc2)n1C | 1.5% (inactive) | 
O=C(CSc1nc2ccccc2c(=O)[nH]1)Nc1ccccc1O | -8.6% (inactive) | 
Cc1ccc(/C=C/C(=O)Nc2ccc(O)c3c(=O)cc(-c4ccccc4Cl)oc23)cc1 | 13% (inactive) | 
CC(C)(C)C1CCC(=NNC(=O)C(=O)NC2CCCCC2)CC1 (stereo not given) | 2.1% (inactive) | 
Cc1ncc(CO)c(/C=N/NC(=S)Nc2ccc(Cl)c(Cl)c2)c1O | 50.4% (inactive) | 30.4%
COc1ccc(OC)c(NC(=O)c2c(NC(=O)CCC(=O)O)sc3c2CCCCC3)c1 | 65.1% (active) | 
COc1ccccc1/C=c1\sc2nc(-c3ccco3)nn2c1=O | 35.1% (inactive) | 
Cc1onc(-c2ccccc2)c1C(=O)OCC(=O)NCc1ccc(F)cc1 | -0.7% (inactive) | 

Structure (SMILES) | inhibition | inhibition [1]
O=c1cc(O)c2sc(Nc3ccc(F)c(Cl)c3)nc2[nH]1 | 86.3% (active) | 
CC(C)CCN(C)C1CCN(S(=O)(=O)c2cccc(C(F)(F)F)c2)CC1 | 12.2% (inactive) | 
CCc1ccccc1N1CSC2=C(C#N)C(c3cc(OC)c(OC)cc3OC)CC(=O)N2C1 (stereo not given) | 75.6% (inactive) | 34.5%
CC(=O)c1sc2nc(CSc3nncn3C)[nH]c(=O)c2c1C | 22.1% (inactive) | 
O=C(CSc1nc2c(c(=O)n1-c1ccc(Cl)cc1)SCC2)NCC1CCCO1 (stereo not given) | -0.5% (inactive) | 
O=C(CSc1nnc(SCc2ccccc2)s1)N/N=C/C=C/c1ccco1 | 50.1% (active) | 
Cn1c(N)c(C(=O)COC(=O)c2cc(-c3ccco3)nc3ccccc23)c(=O)n(C)c1=O | 50.3% (inactive) | 29.1%
Cn1nc(-c2ccccc2)cc1NC(=O)Nc1ccc(F)cc1 | -0.7% (inactive) | 
c1coc(C2=Nc3cccc4cccc(c34)N2)c1 | 54.2% (active) | 
COc1cc(C2CC(=O)Nc3n[nH]c(-c4ccccc4)c32)cc(OC)c1OC (stereo not given) | 8.3% (inactive) | 
COc1ccc(NC2CCCN(C(=O)c3csc(C(C)C)n3)C2)cc1OC (stereo not given) | -10% (inactive) | 
CN1CCN(c2ccccc2NC(=O)c2cccc(OCc3ccccc3)c2)CC1 | 19% (inactive) | 
COc1ccc(C2=CC(c3c(C)nn(-c4ccccc4)c3Cl)n3nnnc3N2)cc1OC (stereo not given) | 24.3% (inactive) | 
O=C(COC(=O)CCC(=O)c1cccs1)NCc1cccs1 | -3.4% (inactive) | 
Cc1ccc2c(Cl)c(C(=O)NCC(c3ccco3)N3CCCC3)sc2c1 (stereo not given) | 3% (inactive) | 
Cc1ccc(N=c2sc(C)c(C)n2C)cc1 | -35.3% (inactive) | 
CCc1nnc(N/N=C/c2c(Cl)cccc2Cl)n1N | -7.9% (inactive) | 
Cc1cc(C(=O)COC(=O)Cn2c(C(F)(F)F)nc3ccccc32)c(C)n1Cc1ccco1 | 1.6% (inactive) | 
COc1ccc(OC)c(Nc2nc(=O)c3cccnc3s2)c1 | 81.8% (active) | 
